Data as given in article PMC11006913.
Residue numbers refer to the chain shown, from its start.

Tests used:
Assay in all cases: PBM; 200 nM protein, PBS
Conditions in all cases: dsDNA, one strand shown
SIX6 [1] = molecular target: T1, SIX6 (Homo sapiens, UniProt O95475 114-200, L167I)
T1 sequence: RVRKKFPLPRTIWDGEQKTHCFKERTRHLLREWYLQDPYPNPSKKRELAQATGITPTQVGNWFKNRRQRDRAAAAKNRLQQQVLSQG

SIX6 [2] = molecular target: T2, SIX6 (Homo sapiens, UniProt O95475 114-200, L143V)
T2 sequence: T1 sequence with L30V, I54L

SIX6 [3] = molecular target: T3, SIX6 (Homo sapiens, UniProt O95475 114-200, H141N)
T3 sequence: T1 sequence with H28N, I54L

SIX6 [4] = molecular target: T4, SIX6 (Homo sapiens, UniProt O95475 114-200, T165P)
T4 sequence: T1 sequence with T52P, I54L

SIX6 [5] = molecular target: T5, SIX6 (Homo sapiens, UniProt O95475 114-200, L167M)
T5 sequence: T1 sequence with I54M

SIX6 [6] = molecular target: T6, SIX6 (Homo sapiens, UniProt O95475 114-200, L143M)
T6 sequence: T1 sequence with L30M, I54L

SIX6 [7] = molecular target: T7, SIX6 (Homo sapiens, UniProt O95475 114-200, L143I)
T7 sequence: T1 sequence with L30I, I54L

SIX6 [8] = molecular target: T8, SIX6 (Homo sapiens, UniProt O95475 114-200, T165G)
T8 sequence: T1 sequence with T52G, I54L

SIX6 [9] = molecular target: T9, SIX6 (Homo sapiens, UniProt O95475 114-200, T139Q)
T9 sequence: T1 sequence with T26Q, I54L

SIX6 [10] = molecular target: T10, SIX6 (Homo sapiens, UniProt O95475 114-200, T165A)
T10 sequence: T1 sequence with T52A, I54L

SIX6 [11] = molecular target: T11, SIX6 (Homo sapiens, UniProt O95475 114-200, L167V)
T11 sequence: T1 sequence with I54V

SIX6 [12] = molecular target: T12, SIX6 (Homo sapiens, UniProt O95475 114-200)
T12 sequence: T1 sequence with I54L

SIX6 [13] = molecular target: T13, SIX6 (Homo sapiens, UniProt O95475 114-200, T165I)
T13 sequence: T1 sequence with T52I, I54L

CCGGGGCC
binding signal (SIX6 [1]): 9.14 upbm affinity estimate (log intensity, higher = more binding, comparable within an allelic series)
binding signal (SIX6 [2]): 8.96 upbm affinity estimate (log intensity, higher = more binding, comparable within an allelic series)
binding signal (SIX6 [3]): 9.12 upbm affinity estimate (log intensity, higher = more binding, comparable within an allelic series)
binding signal (SIX6 [4]): 8.97 upbm affinity estimate (log intensity, higher = more binding, comparable within an allelic series)
binding signal (SIX6 [5]): 9.04 upbm affinity estimate (log intensity, higher = more binding, comparable within an allelic series)
binding signal (SIX6 [6]): 9.04 upbm affinity estimate (log intensity, higher = more binding, comparable within an allelic series)
binding signal (SIX6 [7]): 9.01 upbm affinity estimate (log intensity, higher = more binding, comparable within an allelic series)
binding signal (SIX6 [8]): 9.1 upbm affinity estimate (log intensity, higher = more binding, comparable within an allelic series)
binding signal (SIX6 [9]): 9.26 upbm affinity estimate (log intensity, higher = more binding, comparable within an allelic series)
binding signal (SIX6 [10]): 9.1 upbm affinity estimate (log intensity, higher = more binding, comparable within an allelic series)
binding signal (SIX6 [11]): 9.05 upbm affinity estimate (log intensity, higher = more binding, comparable within an allelic series)
binding signal (SIX6 [12]): 9.09 upbm affinity estimate (log intensity, higher = more binding, comparable within an allelic series)
binding signal (SIX6 [13]): 9.09 upbm affinity estimate (log intensity, higher = more binding, comparable within an allelic series)

GATATCTA
binding signal (SIX6 [1]): 11.1 upbm affinity estimate (log intensity, higher = more binding, comparable within an allelic series)
binding signal (SIX6 [2]): 10.4 upbm affinity estimate (log intensity, higher = more binding, comparable within an allelic series)
binding signal (SIX6 [3]): 11.1 upbm affinity estimate (log intensity, higher = more binding, comparable within an allelic series)
binding signal (SIX6 [4]): 9.98 upbm affinity estimate (log intensity, higher = more binding, comparable within an allelic series)
binding signal (SIX6 [5]): 10.8 upbm affinity estimate (log intensity, higher = more binding, comparable within an allelic series)
binding signal (SIX6 [6]): 10.9 upbm affinity estimate (log intensity, higher = more binding, comparable within an allelic series)
binding signal (SIX6 [7]): 10.3 upbm affinity estimate (log intensity, higher = more binding, comparable within an allelic series)
binding signal (SIX6 [8]): 11.1 upbm affinity estimate (log intensity, higher = more binding, comparable within an allelic series)
binding signal (SIX6 [9]): 11 upbm affinity estimate (log intensity, higher = more binding, comparable within an allelic series)
binding signal (SIX6 [10]): 11 upbm affinity estimate (log intensity, higher = more binding, comparable within an allelic series)
binding signal (SIX6 [11]): 10.9 upbm affinity estimate (log intensity, higher = more binding, comparable within an allelic series)
binding signal (SIX6 [12]): 10.9 upbm affinity estimate (log intensity, higher = more binding, comparable within an allelic series)
binding signal (SIX6 [13]): 10.9 upbm affinity estimate (log intensity, higher = more binding, comparable within an allelic series)

GGCGGACC
binding signal (SIX6 [1]): 8.97 upbm affinity estimate (log intensity, higher = more binding, comparable within an allelic series)
binding signal (SIX6 [2]): 8.88 upbm affinity estimate (log intensity, higher = more binding, comparable within an allelic series)
binding signal (SIX6 [3]): 9.01 upbm affinity estimate (log intensity, higher = more binding, comparable within an allelic series)
binding signal (SIX6 [4]): 8.96 upbm affinity estimate (log intensity, higher = more binding, comparable within an allelic series)
binding signal (SIX6 [5]): 8.9 upbm affinity estimate (log intensity, higher = more binding, comparable within an allelic series)
binding signal (SIX6 [6]): 8.83 upbm affinity estimate (log intensity, higher = more binding, comparable within an allelic series)
binding signal (SIX6 [7]): 8.88 upbm affinity estimate (log intensity, higher = more binding, comparable within an allelic series)
binding signal (SIX6 [8]): 8.99 upbm affinity estimate (log intensity, higher = more binding, comparable within an allelic series)
binding signal (SIX6 [9]): 8.91 upbm affinity estimate (log intensity, higher = more binding, comparable within an allelic series)
binding signal (SIX6 [10]): 8.99 upbm affinity estimate (log intensity, higher = more binding, comparable within an allelic series)
binding signal (SIX6 [11]): 8.82 upbm affinity estimate (log intensity, higher = more binding, comparable within an allelic series)
binding signal (SIX6 [12]): 8.92 upbm affinity estimate (log intensity, higher = more binding, comparable within an allelic series)
binding signal (SIX6 [13]): 8.89 upbm affinity estimate (log intensity, higher = more binding, comparable within an allelic series)

GGCCTCCA
binding signal (SIX6 [1]): 8.94 upbm affinity estimate (log intensity, higher = more binding, comparable within an allelic series)
binding signal (SIX6 [2]): 8.93 upbm affinity estimate (log intensity, higher = more binding, comparable within an allelic series)
binding signal (SIX6 [3]): 8.87 upbm affinity estimate (log intensity, higher = more binding, comparable within an allelic series)
binding signal (SIX6 [4]): 9.13 upbm affinity estimate (log intensity, higher = more binding, comparable within an allelic series)
binding signal (SIX6 [5]): 8.94 upbm affinity estimate (log intensity, higher = more binding, comparable within an allelic series)
binding signal (SIX6 [6]): 8.87 upbm affinity estimate (log intensity, higher = more binding, comparable within an allelic series)
binding signal (SIX6 [7]): 8.9 upbm affinity estimate (log intensity, higher = more binding, comparable within an allelic series)
binding signal (SIX6 [8]): 9 upbm affinity estimate (log intensity, higher = more binding, comparable within an allelic series)
binding signal (SIX6 [9]): 8.8 upbm affinity estimate (log intensity, higher = more binding, comparable within an allelic series)
binding signal (SIX6 [10]): 8.84 upbm affinity estimate (log intensity, higher = more binding, comparable within an allelic series)
binding signal (SIX6 [11]): 9.03 upbm affinity estimate (log intensity, higher = more binding, comparable within an allelic series)
binding signal (SIX6 [12]): 8.82 upbm affinity estimate (log intensity, higher = more binding, comparable within an allelic series)
binding signal (SIX6 [13]): 8.87 upbm affinity estimate (log intensity, higher = more binding, comparable within an allelic series)

GGTATCAA
binding signal (SIX6 [1]): 11.6 upbm affinity estimate (log intensity, higher = more binding, comparable within an allelic series)
binding signal (SIX6 [2]): 10.6 upbm affinity estimate (log intensity, higher = more binding, comparable within an allelic series)
binding signal (SIX6 [3]): 11.7 upbm affinity estimate (log intensity, higher = more binding, comparable within an allelic series)
binding signal (SIX6 [4]): 9.74 upbm affinity estimate (log intensity, higher = more binding, comparable within an allelic series)
binding signal (SIX6 [5]): 11 upbm affinity estimate (log intensity, higher = more binding, comparable within an allelic series)
binding signal (SIX6 [6]): 11.4 upbm affinity estimate (log intensity, higher = more binding, comparable within an allelic series)
binding signal (SIX6 [7]): 10.6 upbm affinity estimate (log intensity, higher = more binding, comparable within an allelic series)
binding signal (SIX6 [8]): 11.6 upbm affinity estimate (log intensity, higher = more binding, comparable within an allelic series)
binding signal (SIX6 [9]): 11.5 upbm affinity estimate (log intensity, higher = more binding, comparable within an allelic series)
binding signal (SIX6 [10]): 11.6 upbm affinity estimate (log intensity, higher = more binding, comparable within an allelic series)
binding signal (SIX6 [11]): 11.4 upbm affinity estimate (log intensity, higher = more binding, comparable within an allelic series)
binding signal (SIX6 [12]): 11.4 upbm affinity estimate (log intensity, higher = more binding, comparable within an allelic series)
binding signal (SIX6 [13]): 11.4 upbm affinity estimate (log intensity, higher = more binding, comparable within an allelic series)

AGCTCCGC
binding signal (SIX6 [1]): 9.05 upbm affinity estimate (log intensity, higher = more binding, comparable within an allelic series)
binding signal (SIX6 [2]): 8.96 upbm affinity estimate (log intensity, higher = more binding, comparable within an allelic series)
binding signal (SIX6 [3]): 8.98 upbm affinity estimate (log intensity, higher = more binding, comparable within an allelic series)
binding signal (SIX6 [4]): 8.97 upbm affinity estimate (log intensity, higher = more binding, comparable within an allelic series)
binding signal (SIX6 [5]): 8.95 upbm affinity estimate (log intensity, higher = more binding, comparable within an allelic series)
binding signal (SIX6 [6]): 9.08 upbm affinity estimate (log intensity, higher = more binding, comparable within an allelic series)
binding signal (SIX6 [7]): 9.04 upbm affinity estimate (log intensity, higher = more binding, comparable within an allelic series)
binding signal (SIX6 [8]): 9.04 upbm affinity estimate (log intensity, higher = more binding, comparable within an allelic series)
binding signal (SIX6 [9]): 8.99 upbm affinity estimate (log intensity, higher = more binding, comparable within an allelic series)
binding signal (SIX6 [10]): 8.94 upbm affinity estimate (log intensity, higher = more binding, comparable within an allelic series)
binding signal (SIX6 [11]): 9.1 upbm affinity estimate (log intensity, higher = more binding, comparable within an allelic series)
binding signal (SIX6 [12]): 8.9 upbm affinity estimate (log intensity, higher = more binding, comparable within an allelic series)
binding signal (SIX6 [13]): 9.01 upbm affinity estimate (log intensity, higher = more binding, comparable within an allelic series)
